Source: PubChem BioAssay AID488789 (Broad Institute, 2010)
Measured potencies and affinities stand elsewhere. Results filed as inconclusive are left out. Activity calls are given as the source filed them.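 The calls were made as follows: active = samples whose fitted half-maximal inhibition concentration is no more than ten times the top valid dose tested; inconclusive = flat response between -70 and -30, or invalid curve fit; inactive = flat within 30 of zero, potency above limit, or signal rising.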

Each compound was assayed against Trypsin (Sus scrofa) (UniProt P00761) (assay: porcine trypsin inhibitors, dose response, selectivity assay for Rce1 protease inhibitor project, biochemical, quenched peptide fluorescence, cherry-pick (AID 488789;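 also: more negative means stronger trypsin inhibition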)). Settings: quenched peptide cleavage fluorescence; series mostly up to 10 µM; activity change, negative = inhibition: at the top concentration.
Sequence of Trypsin (Sus scrofa) (P00761 whole entry, looked up): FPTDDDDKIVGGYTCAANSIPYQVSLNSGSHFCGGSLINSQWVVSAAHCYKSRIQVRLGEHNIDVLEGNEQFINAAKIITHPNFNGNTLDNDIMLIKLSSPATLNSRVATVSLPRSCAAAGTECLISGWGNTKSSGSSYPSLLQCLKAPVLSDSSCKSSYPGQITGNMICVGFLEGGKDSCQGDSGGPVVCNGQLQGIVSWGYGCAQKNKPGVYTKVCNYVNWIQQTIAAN

Activity change, negative = inhibition, inactive:
O=C(O)c1ccc2cccc(Cl)c2c1O 9.83%, Cc1cc(N2CCOCC2)n2cc(-c3ccccc3)nc2n1 -0.296%, CC(=O)c1ccc(-c2ccc(C(=O)N3CCC(C(N)=O)CC3)o2)cc1 15.8%, CCOC(=O)[C@@H]1[C@H]2COc3ccc(Br)cc3[C@@H]2N2C(=O)N(c3cccc(Cl)c3)C(=O)[C@]12C 4.84%, CCn1c(C)nc2c(=O)oc3ccccc3c21 2.76%, CCCOc1ccccc1C(=O)NCCCC(=O)O 2.2%, COc1ccccc1C1=NN(C2=NN=C(N)Cc3ncnn32)C(O)(C(F)(F)F)C1 (configuration not stated) -8.08%, O=[N+]([O-])c1ccc(-c2cnc(SC(c3ccccc3)c3ccccc3)[nH]2)cc1 -3.79%, Cc1ccc(C(=O)N/C(=C/c2ccco2)C(=O)Nc2cccc(C(=O)O)c2)cc1 5.53%, Cc1ccc(NS(=O)(=O)c2ccc(NC(=O)N3CCCCC3)cc2)cc1 -2.65%, CC(C)c1c(C(=O)N/N=C/c2ccsc2)nnn1-c1nonc1N 22.4%, CCOc1ccc(N(Cc2ccc(OC)cc2)C(=O)c2ccco2)cc1 13.2%, O=C(COC(=O)c1ccc(S(=O)(=O)N2CCCC2)cc1)NCc1ccccc1 14.1%, OC(CNCCC1C=Nc2ccccc21)Cn1c2ccc(Cl)cc2c2cc(Cl)ccc21 (configuration not stated) 1.09%, c1coc(-c2ccnc3ncnn23)c1 7.79%, CC(C)CC(=O)NC(=S)Nc1ccc(S(=O)(=O)Nc2nccs2)cc1 3.91%, COc1ccc(C(=O)/C=C/c2ccc(OC)cc2OC)c(O)c1 7.28%, CCOc1cccc(-c2nn(-c3ccccc3)cc2/C=C(/C#N)C(=O)NCCCn2ccnc2)c1 4.11%, Cc1ccc(C(=O)c2c3ccc(C(F)(F)F)cc3[n+]([O-])n2CCCC(N)=O)cc1 8.46%, CCn1nnnc1SCC(=O)Nc1nc(C)c(C)s1 -2.28%, COC(=O)C1CCCN1S(=O)(=O)c1ccc2ccccc2c1 (configuration not stated) -3.78%, Cc1c(Cl)c([N+](=O)[O-])nn1CC(=O)N1CCCc2ccccc21 3.75%, CCCCN(CC)CCNC(=O)c1cc2c(-c3ccc(Cl)cc3)nn(C)c2s1 66.6%, O=C(Nc1sc2c(c1C(=O)c1ccc(Cl)cc1)CCCC2)c1cccnc1 13.8%, CCCCCc1ccc(OCCOCCn2c[n+](C)c3ccccc32)c(CCCCC)c1 -2.39%, CCCCn1c(=O)[nH]c(=O)c2c1nc(-c1ccc(OC)c(Br)c1)n2CC(C)C 11.2%, NCCCn1c(C(=O)c2cc(Cl)c(N)c(Cl)c2)c2ccc(C(F)(F)F)cc2[n+]1[O-] 3.83%, CCCN(CCC)CCNC(=O)c1cc2c(-c3ccccc3F)nn(C)c2s1 10.6%, CCOc1ccc2[nH]c(=O)c(CN(CCN3CCOCC3)Cc3nnnn3C(C)(C)CC)cc2c1 3.69%, COC(C[C@@H](O)C[C@H](O)[C@H](C)OCc1ccccc1)OC 6.39%, CCN(CC)CCN(C(=O)c1cc2ccccc2cc1OC)c1nc2ccc(F)cc2s1 -2.96%, Cn1c(CN2CCOCC2)c(C#N)c2ccccc21 6.74%, COc1ccccc1NC(=O)Cc1nnc(SCC(=O)Nc2nccs2)n1C 13.3%, COc1cc(-c2nc3ccccn3c2/N=C/c2cccc(OC)c2O)ccc1O 1.16%, Cc1ccc2c(C)c(C(=O)N(Cc3ccc(F)cc3)C3CCS(=O)(=O)C3)oc2c1 (configuration not stated) 10.8%, N#CC(C#N)=C1NC(N)=C(C#N)C(c2ccccc2)=C1C#N -9.18%, COc1ccc(Cc2nc3ccc(C(=O)N4CCCC4)cc3o2)cc1 15.7%
